D1 antag: blocks dopamine activation of the human D1 receptor. P21728. HEK293 TREx D1 cells, calcium flux, dopamine EC80; active compounds read low. activity change, negative = inhibition, % at 10 µM. 360,000 compounds, 3.2% hits; in the data active = activity change below about -30%
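Tetracycline-induced HEK293 Trex D1 cells, force-coupled to calcium, dye-loaded; compounds added and read 180 s, then EC80 dopamine added and calcium flux tracked kinetically another 180 s.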
D1 potentiator: human D1 dopamine receptor positive modulation; potentiation, % at 10 µM; AID 504651; 360,000 compounds, 0.036% hits; P21728; HEK293 TREx D1 cells, calcium flux, dopamine EC20 potentiation; in the data active = potentiation above about 30%
DRD3 agonist: D3 dopamine receptor (human) agonism; P35462; D3R DiscoveRx beta-arrestin cells, luminescence, 90 min; max activation, %; 410,000 compounds, 0.58% hits; AID 652048; in the data active = max activation above about 30%
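Agonist-mode cell screen: cells plated at 1500/well and incubated overnight at 37 °C, then exposed to library compounds for 90 min at 37 °C. Detection reagent was added for 30–60 min at room temperature, and luminescence was read.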
D1 ag: agonists of human D1 dopamine receptor. AID 504660. activation, % at 2 µM. HEK293 T-REx D1 cells, calcium flux, agonist mode. P21728. 360,000 compounds, 1% hits; in the data active = activation above about 30%
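Tetracycline-induced HEK293 TREx D1 cells, force-coupled to calcium signalling, were dye-loaded with a no-wash calcium kit. Compound was pin-added after a 10 s baseline. Fluorescence was read kinetically at 1 cycle/s for 180 s, with calcium rises flagged as agonism.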
ERG Ets-DNA blk: ERG Ets/DNA interaction inhibition | P11308 | fluorescence polarization, His-ERG Ets domain / labelled DNA | Potency, µM (top dose mostly 76.9 µM), usual class: inhibitors | 370,000 compounds, 0.028% hits | AID 624246; active = well fitted inhibition curve with a large enough effect in the polarisation, with a control signal flat; the % refers to the polarisation;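 note: polarization taken with two DNA probes labelled with fluorescein and Texas red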
Target sequence (P11308 whole entry, looked up, the tested form may be a part): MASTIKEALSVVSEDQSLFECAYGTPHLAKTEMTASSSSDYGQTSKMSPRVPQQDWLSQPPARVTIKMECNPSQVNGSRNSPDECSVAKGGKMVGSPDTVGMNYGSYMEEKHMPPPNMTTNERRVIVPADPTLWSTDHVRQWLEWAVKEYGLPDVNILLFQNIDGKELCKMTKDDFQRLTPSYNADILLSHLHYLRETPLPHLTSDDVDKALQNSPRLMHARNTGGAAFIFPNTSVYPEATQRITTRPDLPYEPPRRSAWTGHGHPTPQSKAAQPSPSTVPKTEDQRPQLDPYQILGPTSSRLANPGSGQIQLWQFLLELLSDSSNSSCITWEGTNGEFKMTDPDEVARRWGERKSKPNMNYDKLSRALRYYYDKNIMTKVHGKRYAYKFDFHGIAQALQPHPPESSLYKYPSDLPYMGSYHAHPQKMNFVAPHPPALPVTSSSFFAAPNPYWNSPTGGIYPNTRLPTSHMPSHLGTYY
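His-tagged ERG Ets domain (1 uM in the protein solution; 300mM KCl, 50mM Tris-HCl, 1mM EDTA, 1mM DTT, pH 7.5) received compound, then a probe mix of 5 nM fluorescein-DNA and 100nM Texas-615-DNA. Fluorescence polarization was read for both dyes.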
D3 antag: D3 dopamine receptor (human) antagonism. D3R cells, DiscoveRx beta-arrestin luminescence, antagonist mode; active compounds read low. max response, negative = inhibition, %. 360,000 compounds, 2.5% hits. AID 652054; in the data active = max response below about -50%
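Cells plated overnight at 1500 cells/well, then exposed to library compounds with dopamine controls for 90 minutes at 37 degrees C. DiscoveRx reagent added for 30–60 minutes at room temperature; luminescence read, quantitative HTS format.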
A number is an active result; – = inactive; ? = inconclusive; · = no result shown; ! = not confirmed by another sample. Most compounds without a hit are left out; they make up all but 6.1% or so of the library.

SMILES	D1 antag	D1 potentiator	DRD3 agonist	D1 ag	ERG Ets-DNA blk	D3 antag
O=c1[nH]c2ccccc2cc1CN(CC1CCCO1)S(=O)(=O)c1ccccc1 (stereo not given)	-35	–	–	–	–	–
COC(=O)c1cc(S(=O)(=O)N2CCN(c3ccc(C(C)=O)cc3)CC2)c[nH]1	-32	–	–	–	–	–
CCOC(=O)c1c(C)[nH]c(C(=O)CN2C(=O)NC(C)(c3ccc(C)cc3)C2=O)c1C (stereo not given)	–	–	–	54	–	–
COc1ccc(NC(=O)c2cc3ccccc3cc2O)cc1	–	–	–	–	–	-61
C[C@@H]1CN([C@H](C)CO)S(=O)(=O)c2ccc(Br)cc2O[C@H]1CN(C)C(=O)C1CCCCC1	·	·	–	·	·	-74
O=S(=O)(NCCSc1nc2ccccc2o1)c1ccccc1	-33.3	–	–	–	–	–
O=C(Cn1cnc2ccccc2c1=O)Nc1ccc(-c2nnc3n2CCCCC3)cc1	–	–	–	–	–	–
CC1CCCCN1S(=O)(=O)c1ccc2c(c1)C(C)(C)C(=O)N2C (stereo not given)	–	–	–	–	–	–
O=C(Nc1ccc(F)cc1)C1CCN(S(=O)(=O)c2cccs2)CC1	-40	–	–	–	–	–
Cc1nc2ccccc2c(=O)n1CCc1ccccc1	–	–	–	–	–	?
CC(=O)Nc1cccc(NC(=O)CSc2nc3ccccc3o2)c1	–	–	–	–	–	–
CCc1ccc(N2CN(CCc3ccccc3)CNC2=S)cc1	–	–	–	–	–	–
O=C(NCCCN1CCN(c2ccccc2)CC1)c1sc2ncccc2c1-n1cccc1	–	–	–	–	–	·
CCOc1ccc(NCc2cccn2-c2nnc(N3CCC(C(=O)NCCc4ccc(OCC)c(OCC)c4)CC3)s2)cc1	–	–	–	–	–	·
Cc1cc(C)c2oc(-c3cccc(NC(=O)c4ccco4)c3)nc2c1	-46	–	–	–	–	·
COc1ccc(NC(=O)CCCNC(=O)Cn2cnc3sc(C)c(C)c3c2=O)cc1OC	–	–	31.1	–	–	–
CCS(=O)(=O)c1nc(S(=O)(=O)c2ccc(C)cc2)c(NCCN2CCOCC2)s1	–	–	–	–	–	–
COc1ccc(NC(=O)c2nnn(Cc3nc(-c4cc(Br)ccc4OC)oc3C)c2C)cc1	–	–	–	–	–	·
CN(CC(=O)Nc1cc(S(=O)(=O)N2CCCCCC2)ccc1Cl)Cc1ccc2c(c1)OCO2	–	–	–	–	–	-54
COc1ccc(Cl)cc1C(=O)NNC(=O)COC(=O)CCN=C1NS(=O)(=O)c2ccccc21	–	–	–	–	–	-108
CCOC(=O)N1CCC(Nc2c(OCC)c(=O)c2=O)CC1	-33.7	–	–	–	–	–
CC(=O)Nc1cc(C(=O)NCc2ccc(F)cc2)ccc1Sc1ccc(C)cc1	-39.3	–	–	–	–	·
CCCn1c(COc2cccc(C)c2)nc2ccccc21	–	–	41	–	–	·
CCOC(=O)C1CCCN(CCC(=O)Nc2cccc(C)c2)C1 (stereo not given)	-38!	–	–	–	–	–
Cc1ccc(CN(C(=O)c2ccc(F)cc2)c2ccccn2)o1	–	–	–	–	–	·
SMILES	D1 antag	D1 potentiator	DRD3 agonist	D1 ag	ERG Ets-DNA blk	D3 antag
COc1ccc(CN2CCN(c3ccccn3)CC2)cc1OCc1ccccc1	–	–	–	–	–	-69
Cc1cccc2sc(N(Cc3cccnc3)C(=O)Cc3ccccc3)nc12	·	–	–	–	–	·
CCCCCCCNC(=O)C1(CC2CC(c3ccccc3)=NO2)CCN(C(=O)OC(C)(C)C)CC1 (stereo not given)	-37	–	–	–	–	–
CCCc1nnc(NC(=O)c2ccc(S(=O)(=O)N(C)c3ccccc3OC)cc2)s1	–	–	–	–	·	–
CCCOc1ccc(/C=C/C(=O)Nc2ccc([N+](=O)[O-])cc2)cc1	-43	–	–	–	–	–
O=C1c2cccc3c([N+](=O)[O-])ccc(c23)C(=O)N1Cc1cccnc1	-40	–	–	–	–	–
Cc1c(NC(=O)CSCc2c(F)cccc2Cl)c(=O)n(-c2ccccc2)n1C	–	–	–	–	–	–
OC(CNCC1COc2ccccc2O1)COc1ccc(Cl)cc1 (stereo not given)	–	–	–	–	–	-80
CN(C)c1ccc(CNC(=O)CCc2ccc(S(=O)(=O)N3CCCCCC3)cc2)cc1	–	–	–	–	–	–
COc1cc(NC(=O)CCc2c(C)nn(-c3ccc(N4CCCCC4)nn3)c2C)cc(OC)c1OC	–	–	73	–	–	·
CCc1cc2cc(C)ccc2nc1SCC(=O)NNC(=O)c1ccco1	–	·	–	34	–	–
CN(C)CCCNC(=O)/C(=N\O)c1ccccc1	–	–	–	–	–	–
CCN(CC)C(=O)c1ccc(Cn2cc([N+](=O)[O-])cn2)o1	-37	–	–	–	–	–
COc1cc(NC(=O)c2cc([N+](=O)[O-])ccc2NC(=O)CNC2CCCCC2)cc(OC)c1	–	–	–	–	–	–
COc1cccc(N2CC(C(=O)Nc3ccc(F)cc3)CC2=O)c1 (stereo not given)	–	–	–	–	–	–
FCCCOc1ccc(CN2CCN(c3ccccc3F)CC2)cc1	–	–	–	–	–	-60
CCOC(=O)[C@H]1[C@H]2COc3cc(OC)ccc3[C@@H]2N2C(=O)c3cc(F)c(F)cc3NC(=O)[C@@]12C	–	–	–	–	–	–
Cc1n[nH]c(C)c1CN(C)C(=O)C1CCC(=O)N(CCc2cccc(F)c2)C1 (stereo not given)	-32.9	–	–	–	–	–
Cc1cc(CN2CCN(c3ccccc3F)CC2)cs1	-58	–	–	–	–	·
CC(C)(C)c1ccc(C(=O)OC/C(O)=C(\C#N)c2nc3ccccc3s2)cc1	-75	–	–	–	–	–
O=[N+]([O-])c1ccc(NC2CCN(Cc3ccccc3)CC2)c([N+](=O)[O-])c1	–	–	–	–	–	-62
COc1ccccc1OCC(=O)Nc1ccccc1C(=O)NCc1cccnc1	–	–	–	–	–	–
Cc1ccc(C(NC(=O)N2CCOCC2)=C(Cl)Cl)cc1F	-37	–	–	–	·	–
Cc1ccc(C(C)NC(=O)/C(C#N)=C\c2c(C)[nH]c3ccccc23)cc1 (stereo not given)	–	–	–	48.1	–	–
